# Sampled rows, rich in hits. Any-hit rate of the full collection: about 19%.
# TGFb inhibitor: inhibitors of TGF-b signaling; AID 588855; 410,000 tested, 1.2% active; Potency, µM (highest dose often 46.1 µM), for inactives: top-dose activity, negative = inhibition, most hits filed as inhibitors; HepG2 CAGA-GFP TGF-b/SMAD3 reporter, GFP fluorescence, 18 h; TGF-beta stimulated, 500 pg/mL final; further: potency means the concentration at half of the fitted maximal effect; on the % scale 0 is the no-effect control and ±100 the full control effect; nearly all actives have a fitted effect of over 65% in size
#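 Cell-based qHTS in HEPG2 carrying a CAGA-GFP Smad reporter; compounds added before 500 pg/mL final TGF-beta, 18 h incubation at 37 degrees C, GFP fluorescence quantified per cell by imaging cytometry.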
# DT40 TDP1 CPT: growth inhibition of DT40 Tdp1-/-;hTDP1 cells with camptothecin (screen for TDP1 inhibitors); chicken DT40 Tdp1-/-;hTDP1 cells + 20 nM CPT, ATP luminescence, 48 h; Potency, µM (titrated, usually from 46.2 µM), without a hit: top-dose activity change, negative = growth inhibition, most hits filed as inhibitors; 420,000 tested, 12% active; AID 686979; further: potency means the concentration at half of the fitted maximal effect; on the % scale 0 is the no-effect control and ±100 the full control effect; nearly all actives have a fitted effect of over 55% in size
#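 Chicken DT40 Tdp1-/- cells complemented with human TDP1, 400 cells/well, exposed to compounds plus 20 nM camptothecin for at least 48 h at 37 C; viability read as ATP content by CellTiter-Glo luminescence.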
# IL-1B inflam inh: blocks inflammasome-driven IL-1 beta release | THP-1 LPS/ATP IL-1B secretion, AlphaLISA, 16 h; stronger effect = lower value | activity change, % at 57.5 µM | 360,000 tested, 4.7% active; in the data active means activity change below about -50%; inconclusive means mostly about -30% to -49%; further: on the % scale 0 is the no-effect control and ±100 the full control effect
#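 Secreted IL-1B measured by AlphaLISA bead assay after 16 h compound exposure of THP-1 cells; compounds (final up to 57.5 uM) added 1 h before LPS (250 ng/mL) and ATP (1.25 mM) stimulation; lower signal means less secretion.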
# DT40 TDP1 no CPT: qHTS for Inhibitors of human tyrosyl-DNA phosphodiesterase 1 (TDP1): qHTS in cells in absence of CPT; 420,000 tested, 15% active; AID 686978, 2013; DT40 Tdp1-/- hTDP1 cells, no CPT, ATP luminescence, 48 h; Potency, µM (titrated, usually from 46.2 µM), inactives show at the top dose activity change, negative = growth inhibition, usual class: inhibitors; further: potency means the concentration at half of the fitted maximal effect; on the % scale 0 is the no-effect control and ±100 the full control effect; nearly all actives have a fitted effect of over 55% in size
#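 Chicken DT40 Tdp1-/- cells complemented with human TDP1, screened without camptothecin (DMSO vehicle only), 400 cells/well. Compounds pin-transferred, cells incubated at 37 °C for at least 48 hr. Growth read as ATP-dependent luminescence (CellTiter-Glo, 30 min at RT).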
# S-ASM inh: blocks human secretory acid sphingomyelinase | 340,000 tested, 0.006% active | P17405 | placental ASM, HMU-PC fluorogenic substrate, 60 min | AID 504937 | Potency, µM (top dose mostly 57.5 µM), for inactives: at the top dose activity change, negative = inhibition, most hits filed as inhibitors; further: potency means the concentration at half of the fitted maximal effect
# Target sequence (P17405 47-631 limits assumed): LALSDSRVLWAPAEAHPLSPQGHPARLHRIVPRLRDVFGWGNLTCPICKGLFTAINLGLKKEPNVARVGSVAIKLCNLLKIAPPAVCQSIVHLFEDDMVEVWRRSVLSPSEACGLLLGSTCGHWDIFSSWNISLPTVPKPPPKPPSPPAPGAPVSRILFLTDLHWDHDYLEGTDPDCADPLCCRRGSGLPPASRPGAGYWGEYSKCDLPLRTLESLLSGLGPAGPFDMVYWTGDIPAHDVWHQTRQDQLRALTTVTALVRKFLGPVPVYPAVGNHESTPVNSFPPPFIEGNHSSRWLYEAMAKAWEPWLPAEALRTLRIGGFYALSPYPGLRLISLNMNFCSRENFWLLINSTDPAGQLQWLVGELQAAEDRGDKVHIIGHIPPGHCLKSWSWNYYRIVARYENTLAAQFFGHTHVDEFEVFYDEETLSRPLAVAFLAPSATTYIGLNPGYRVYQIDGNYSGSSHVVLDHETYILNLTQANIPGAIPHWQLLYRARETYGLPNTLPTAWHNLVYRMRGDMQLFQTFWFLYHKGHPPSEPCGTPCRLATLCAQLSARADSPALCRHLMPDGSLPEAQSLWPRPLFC
#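 HMU-PC0 cleavage (9 uM final) by human placental ASM, 60 min at 37 °C following 10 min compound exposure at RT; stopped at pH 10, fluorescence Ex 386/Em 447 nm.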
# HepG2 tox: HepG2 cytotoxicity, counter-screen for TGF-b inhibitors | HepG2 CAGA-GFP viability, ATP luminescence, 18 h | 410,000 tested, 0.76% active | Potency, µM (series often up to 46.1 µM), for inactives: top-dose activity change, negative = cytotoxicity, actives largely listed as cytotoxic; further: potency means the concentration at half of the fitted maximal effect
#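 CellTiter-Glo luminescence gave cytotoxicity after 18 hours at 37 degrees C. The cells were HepG2 CAGA-GFP in 1% FBS DMEM, stimulated with 500 pg/mL TGF-beta after compound addition. %Activity was normalised to no-cell wells (complete cell-killing) and DMSO (no toxicity), and curves were fitted and classified.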
# * = called active by the depositor; i = inactive; ? = inconclusive; . = no result given; [ ] = dose if it differs, or a comment. Unless noted, the call rests on the fitted dose curve; in most records, active means well fitted curve in the direction sought with a large enough effect; inconclusive means small, poorly fitted or top-dose-only effect, or another doubt; inactive means no such curve, though single readings can be large; an effect the other way counts as inactive or inconclusive.
SMILES,TGFb inhibitor,DT40 TDP1 CPT,IL-1B inflam inh,DT40 TDP1 no CPT,S-ASM inh,HepG2 tox
Cc1ccc2c(c1)C(=O)OC(C(=O)Nc1ncc(Cc3ccccc3Cl)s1)C2 (stereo not drawn),31%,.,.,.,.,2%
Cc1cccc(NC(=S)N/N=C/c2ccc([N+](=O)[O-])s2)c1,7.1µM*,13µM*,0,7.9µM*,-16%,6.3µM*
CCCCNC(=S)NNC(=O)c1csc(C)c1C,-1%,?,0,?,8%,0%
CCOc1ccc2nc(NC(=O)c3nc(SCc4ccccc4C)ncc3Cl)sc2c1,7%,13µM*,.,2.9µM*,.,0%
COC(=O)c1ccc(-c2ccc(/C=N/NC(=O)Cc3nnc(N)s3)o2)cc1,0%,1%,-86*,?,i,-8%
O=C(CCS(=O)(=O)c1ccccc1)Nc1nc2cc3c(cc2s1)OCO3,?,?,-52*,?,-1%,14%
CCN(CC)C(=O)CSC1=N/C(=C/c2ccco2)C(=O)N1c1ccc(OC)c(Cl)c1,?,21µM*,-54*,?,-9%,-17%
CCN(CC(=O)NCc1cccs1)C(=O)c1cc(Br)ccc1O,4%,?,-18,-30%,2%,-12%
O=C(CSc1nc2ccccc2c(=O)n1NC(=O)c1ccccc1)c1ccc(Cl)cc1,-2%,?,?,?,-21%,-17%
O=C(/C=C/c1ccccc1)NCCS(=O)(=O)N1CCN(c2ccccc2F)CC1,-13%,-13%,-5,?,-2%,-4%
COCCCn1c(-c2cccc(Cl)c2)nc2c1c(=O)[nH]c(=O)n2Cc1ccccc1,-13%,?,12,7.3µM*,16%,6%
Cc1ccc2c(c1)CCCN2C(=O)c1cccs1,?,-7%,17,-2%,-3%,0%
COc1ccc(N2CCN(C(=O)CSc3ncnc4c3cnn4-c3ccccc3C)CC2)cc1,18%,?,7,?,0%,17%
CCOc1cc(C)c(-c2onc(C(F)(F)F)c2-c2csc(C)n2)c(O)c1,?,?,-55*,?,-11%,-92%
C[C@H]1CN([C@@H](C)CO)C(=O)c2c(c3ccccc3n2C)-c2ccccc2CO[C@H]1CN(C)C(=O)[C@@H]1CCCN1C,6%,-24%,-29,?,.,50%
CC(=O)c1c(N)[nH]c(-c2ccccc2)nc1=S,-14%,6.5µM*,13,6.5µM*,0%,1%
Cc1ccc(N2C(=O)N(CC(=O)Nc3cccc(Cl)c3)C(=O)C2C)cc1 (stereo not drawn),-5%,?,-61*,?,-3%,-24%
COc1ccc(CN(C(=O)c2snc(C(N)=O)c2N)C(C(=O)NC2CCCC2)c2ccco2)cc1 (stereo not drawn),18%,11%,?,?,252%,3%
O=C(c1ccc(Br)s1)N1CCN(c2ccccn2)CC1,-3%,-25%,-17,-11%,2%,2%
COc1ccc(CC2(CO)CCN(Cc3cccc4nccnc34)CC2)cc1,3%,2%,-14,-28%,5%,7%
CCc1sc(C(=O)N2CCN(C(=O)c3ccccc3)CC2)cc1C,-14%,-23%,?,-12%,1%,-26%
CC1=C(C(=O)Nc2cccnc2)C(c2ccc(F)cc2)n2nc(SCc3ccccc3)nc2N1 (stereo not drawn),6%,-4%,.,-13%,.,0%
CC(C)CN(C(=O)Cn1nnc(-c2ccc(Cl)cc2)n1)C1CCS(=O)(=O)C1 (stereo not drawn),-23%,0%,3,-12%,.,-19%
COc1cc(OC)c(N(C)C(=O)C2CCCN(c3ncnc4c3nc3n4CCCCC3)C2)cc1Cl (stereo not drawn),?,?,.,21µM*,.,-32%
Cc1noc(C)c1-c1cc(NCc2ccccc2)ncn1,.,?,.,23µM*,.,.
SMILES,TGFb inhibitor,DT40 TDP1 CPT,IL-1B inflam inh,DT40 TDP1 no CPT,S-ASM inh,HepG2 tox
CCCN(CC(=O)Nc1ccccc1C)C(=O)CCNC(=O)c1ccccc1Cl,2%,7%,-6,3%,-1%,5%
CCN(c1cccc(C)c1)S(=O)(=O)c1cc2c(cc1C)n(C)c(=O)c(=O)n2C,-4%,-5%,.,-22%,.,0%
CCc1ccc(/C=N/NC(=O)c2nnn(-c3nonc3N)c2C(C)C)cc1,-4%,?,27,18µM*,-1%,-17%
COc1ccc(OCCNC(=O)CCCO)cc1,5%,10%,0,1%,7%,-3%
CC1CCCN(C(=O)COC(=O)CNC(=O)c2sc3ccccc3c2Cl)C1 (stereo not drawn),9%,4%,-5,3%,1%,7%
O=C(NC[C@@H]1CCCN2CCCC[C@H]12)c1cnn(-c2nccc(-c3ccco3)n2)c1C1CC1,.,4%[9.04 µM],.,-4%,.,.
COc1cccc(SCc2noc(C(=O)NCCCN3CCOCC3)c2C(=O)NCCCN2CCOCC2)c1,19%,-12%,-6,0%,3%,8%
CCOc1ccc(N(CC)C(=O)CCc2nc(-c3ccccc3F)no2)cc1,?,?,.,?,.,-14%
COc1ccc(CNC(=S)Nc2cccc(OC)c2)cc1,1%,1%,-27,-13%,5%,2%
COc1ccc(NC(=O)N(Cc2cc3cc(OC)ccc3[nH]c2=O)CC2CCCO2)cc1 (stereo not drawn),4%,?,-26,?,1%,10%
CCc1ccc(NC(=O)CCCc2nnc3n(C(C)CC)c(=O)c4sccc4n23)cc1 (stereo not drawn),?,-80%,.,-80%,.,-18%
CCC1NC(C(=O)O)Cc2c1[nH]c1ccccc21 (stereo not drawn),-1%,7.3µM*,9,9.2µM*,27%,-20%
Cc1scc(C(=O)NNC(=S)NC(C)c2ccccc2)c1C (stereo not drawn),?,16µM*,-6,21µM*,0%,-7%
CC(C)[C@H](N)c1nnc(SCC(=O)c2ccc(Cl)cc2)o1,-17%,12µM*,-10,13µM*,5%,-4%

# Screens (PubChem)
